Mito fusion act: inhibitors of mitochondrial division or activators of mitochondrial fusion. S. cerevisiae fusion-defective mutant growth rescue, CellTiterGlo 48 h. Potency, µM (highest dose often 46.1 µM), without a hit: at the top dose growth rescue (activation), hits mostly activators. AID 485298. actives 0.23% (n = 320,000); also: % of control where 0% means no effect; nearly all actives have a fitted effect of over 45% in size
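S. cerevisiae fusion-defective temperature-sensitive mutants (e.g. fzo1-1, mgm1-5) grown 48 h at 37C in YPEG (ethanol/glycerol non-fermentable) medium with 23 nl compound per well; growth rescue read as CellTiterGlo luminescence.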
GCN5L2 inh: blocks human GCN5L2 histone acetyltransferase; GCN5L2 HAT assay, ThioGlo1 CoA-SH fluorescence; Potency, µM (doses to about 58.9 µM), for the others: at the highest dose activity change, negative = inhibition, most hits filed as inhibitors; actives 0.21% (n = 390,000); AID 504327; also: % is scaled to controls: 0 for no effect and ±100 for the full control effect
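Enzyme at 20nM final was mixed with library compounds for 15 min at room temperature. Peptide H3(1-25) at 75uM, acetyl-CoA at 70uM and ThioGlo1 at 50uM were then added. Plates were read immediately and after 20 min (Ex340nm/Em540nm).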
PLK1 PBD block: blocks phosphopeptide binding to human PLK1 polo-box domain | P53350 | Plk1 PBD binding of FITC phosphopeptide, fluorescence polarization | Potency, µM, without a hit: max response, negative = inhibition, usual class: inhibitors | actives 2.8% (n = 360,000); also: series mostly up to about 57 µM; % is scaled to controls: 0 for no effect and ±100 for the full control effect; nearly all actives have a fitted effect of over 65% in size
GLS inhibitor: inhibitors of human glutaminase (GLS); O94925; GLS enzymatic activity, qHTS titration; Potency, µM (doses to about 45.5 µM), for inactives: at the highest dose activity change, negative = inhibition, hits mostly inhibitors; actives 0.21% (n = 410,000); AID 624170; also: % is scaled to controls: 0 for no effect and ±100 for the full control effect
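hKGA in 45 mM KH2PO4 (pH 8.2), 0.02% Tween-20 with compound, then 1mM L-Glutamine (stock as added) plus glutamate oxidase/HRP/Amplex red coupling mix. Fluorescence read initially and after 30 min at RT; signal change reflects glutamate formation.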
VDR inh: inhibitors of human vitamin D receptor; P11473; VDR-SRC2-3 peptide fluorescence polarization, 2 h; Potency, µM, for inactives: max response, negative = inhibition, hits mostly inhibitors; actives 0.93% (n = 400,000); also: % is scaled to controls: 0 for no effect and ±100 for the full control effect
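Two reagent solutions held at 4 deg C in the dark were dispensed, compounds pinned at 23 nl, and the mixture incubated 2 h at room temperature. Read-out: fluorescence polarization of VDR–SRC2-3 peptide binding.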
PKM2 activator: increases activity of human pyruvate kinase M2 | P14618 | purified PKM2, Kinase-Glo ATP luminescence, activation; response scale: 0% is enzyme alone, no compound | Potency, µM (titrated, usually from 57.5 µM), without a hit: top-dose activation, hits mostly activators | actives 0.34% (n = 260,000) | AID 1631; also: % is scaled to controls: 0 for no effect and ±100 for the full control effect; nearly all actives have a fitted effect of over 55% in size
Target sequence (P14618 whole entry, looked up): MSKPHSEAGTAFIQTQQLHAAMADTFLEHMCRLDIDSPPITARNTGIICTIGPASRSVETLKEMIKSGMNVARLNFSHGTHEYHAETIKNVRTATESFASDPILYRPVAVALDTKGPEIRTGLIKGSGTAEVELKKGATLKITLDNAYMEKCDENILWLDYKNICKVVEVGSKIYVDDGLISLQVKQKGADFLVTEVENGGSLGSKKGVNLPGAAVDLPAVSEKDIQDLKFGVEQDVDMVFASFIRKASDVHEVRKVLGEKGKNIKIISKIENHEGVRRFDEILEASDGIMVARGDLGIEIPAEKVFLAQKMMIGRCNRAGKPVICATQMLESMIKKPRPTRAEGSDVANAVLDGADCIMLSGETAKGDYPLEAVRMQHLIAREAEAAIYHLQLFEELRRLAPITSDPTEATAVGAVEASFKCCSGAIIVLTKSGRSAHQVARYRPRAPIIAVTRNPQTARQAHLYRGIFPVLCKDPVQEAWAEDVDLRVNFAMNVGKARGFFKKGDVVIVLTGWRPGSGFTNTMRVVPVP
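Purified hPK-M2 (>95%) run at intermediate activity with 0.1 mM ADP and 0.5 mM PEP in 50 mM imidazole pH 7.2, KCl, MgCl2; 1 h room temperature. ATP formed read by Kinase-Glo luminescence; normalized to uninhibited and no-enzyme controls.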
* = called active by the depositor. Sampled rows, rich in hits. Any-hit rate of the full collection: about 3.4%. Calls follow the shape of the dose curve; as a rule, active = well fitted curve in the direction sought with a large enough effect; inconclusive = small, poorly fitted or top-dose-only effect, or another doubt; inactive = no such curve, though single readings can be large; an effect the other way counts as inactive or inconclusive. Potency is read from the fitted curve at half-maximal effect.

For Cc1nn(-c2ccc(F)cc2)c(Cl)c1C(=O)NCC1CCCO1 (stereo unspecified) the results were Mito fusion act -2.1%, GCN5L2 inh 2.3%, PLK1 PBD block -14.2%, GLS inhibitor 1.2% and VDR inh 89.1µM*.
Oc1ccc(Nc2ccc3ccccc3c2)cc1 was read as PLK1 PBD block inconclusive, GLS inhibitor 14.1µM* and VDR inh inconclusive.
Cc1sc(N)c(C(=O)c2cccc(C(F)(F)F)c2)c1C was read as GCN5L2 inh inconclusive and VDR inh 25.1µM*.
COc1ccc2[nH]cc(CCNc3ccnc(-c4ccccc4C)n3)c2c1 was read as GCN5L2 inh -28.7% and VDR inh -27.6%.
`O=C(O)C1=NN(c2cc(Cl)c(S(=O)(=O)O)cc2Cl)C(=O)C1` gave PLK1 PBD block inconclusive, GLS inhibitor 1.12µM* and VDR inh -14.4%.
For O=C(CSc1n[nH]c(-c2cccs2)n1)N1CCCC1 the results were GCN5L2 inh -3.0%, PLK1 PBD block -11.0%, GLS inhibitor 4.4% and VDR inh 15.3%.
For Cc1nc(N2CCOCC2)c2nc(-c3ccccc3)n(CCCN3CCCCC3C)c2n1 (stereo unspecified) the results were PKM2 activator -0.3%.
O=C1c2cccc3c(N4CCCCC4)ccc(c23)C(=O)N1CCO was read as Mito fusion act 5.0%, GCN5L2 inh 0.2%, PLK1 PBD block 13.7%, GLS inhibitor 13.9%, VDR inh -10.8% and PKM2 activator -1.4%.
`Cc1ccc(S(=O)(=O)Nc2ccc(-c3ccc(N4CCCCCC4)nn3)cc2)c(C)c1` gave GCN5L2 inh 0.0%, GLS inhibitor -3.4% and VDR inh 2.6%.
CCOc1nc(N2CCOCC2)nc(C)c1[N+](=O)[O-] was read as Mito fusion act inconclusive, GCN5L2 inh 2.0%, PLK1 PBD block 29.9µM*, GLS inhibitor -3.1%, VDR inh -9.5% and PKM2 activator -2.1%.
`CCOC(=O)CSC(=S)NC(=O)c1ccc(OC)cc1` gave Mito fusion act -3.3%, GCN5L2 inh 70.2%, PLK1 PBD block 2.99µM*, GLS inhibitor 16.8%, VDR inh inconclusive and PKM2 activator -1.9%.
Screening CC(Sc1nc(NCc2ccccc2)nc(N2CCOCC2)n1)C(=O)Nc1ccccc1 (stereo unspecified) returned Mito fusion act -5.1%, GCN5L2 inh -1.4%, PLK1 PBD block 29.9µM*, GLS inhibitor -4.2%, VDR inh -20.6% and PKM2 activator 3.5%.
For CC1=C(C(=O)O)N2C(=O)C(NC(=O)C(N)c3ccc(O)cc3)C2SC1 (stereo unspecified) the results were GCN5L2 inh -20.0% and VDR inh inconclusive.
`CCCCCCCC/C=C\CCCCCCCC(=O)OC[C@@H](O)[C@H]1OC[C@H](O)[C@H]1O` gave GLS inhibitor 4.8%.
Screening Cc1nn(-c2ccccc2)c(Cl)c1/C=C1\SC(=S)NC1=O returned Mito fusion act 12.0%, GCN5L2 inh -6.9%, PLK1 PBD block inconclusive, GLS inhibitor 20.9%, VDR inh -20.6% and PKM2 activator -17.8%.
Screening COCCCNC(=O)C1CCCN(c2ncnc3onc(C)c23)C1 (stereo unspecified) returned GCN5L2 inh -18.4%, GLS inhibitor 2.4% and VDR inh 6.1%.
For Cc1nn(-c2ccccc2)c(Cl)c1/C=C1\SC(=S)N(CCCCCC(=O)O)C1=O the results were Mito fusion act 0.2%, GCN5L2 inh -17.1%, PLK1 PBD block 23.8µM*, GLS inhibitor 8.4%, VDR inh inconclusive and PKM2 activator 0.5%.
`O=C(Nc1ccccc1)Nc1cnccn1` gave Mito fusion act -1.7%, GCN5L2 inh -1.0%, PLK1 PBD block -7.6%, GLS inhibitor 6.1%, VDR inh 11.6% and PKM2 activator -10.7%.
Screening Oc1ccccc1C1CC(c2cccs2)=NC(c2cccc(Br)c2)N1 (stereo unspecified) returned Mito fusion act -2.5%, GCN5L2 inh -10.6%, PLK1 PBD block -9.0%, GLS inhibitor -9.3%, VDR inh 70.8µM* and PKM2 activator -4.1%.
`CC(C)C(=O)Nc1cccc(NC(=O)c2cccc(F)c2)c1` gave Mito fusion act -1.3%, GCN5L2 inh -11.3%, PLK1 PBD block -4.3%, GLS inhibitor 1.0%, VDR inh -6.5% and PKM2 activator -2.6%.
`O=C(O)CCCN1C(=O)/C(=C\c2ccccc2OCc2ccccc2)SC1=S` gave Mito fusion act 23.2%, GCN5L2 inh -16.9%, PLK1 PBD block 26.7µM*, GLS inhibitor 31.3% and VDR inh -25.3%.
`Cc1ccc(-c2c(C(=O)N(C)Cc3ccccc3)oc(=O)c3ccccc23)cc1` gave Mito fusion act 15.8µM*, GCN5L2 inh -8.9%, PLK1 PBD block 0.5%, GLS inhibitor 1.1%, VDR inh -7.4% and PKM2 activator -22.1%.
For CCC(C)NC(=O)c1cn(-c2cccc(C)n2)cn1 (stereo unspecified) the results were Mito fusion act 0.7%, GCN5L2 inh -3.1%, PLK1 PBD block 2.0%, GLS inhibitor 7.5%, VDR inh 5.3% and PKM2 activator -5.1%.
Screening O=C(COC(=O)Cc1ccsc1)Nc1cccc(F)c1 returned Mito fusion act -0.4%, GCN5L2 inh -3.7%, PLK1 PBD block -5.7%, GLS inhibitor -0.9% and VDR inh 89.1µM*.
Screening Oc1cccc(/C=N\Nc2nncc(-c3ccccc3)n2)c1 returned Mito fusion act 13.0%, GCN5L2 inh -4.2%, PLK1 PBD block 21.2µM*, GLS inhibitor 0.0%, VDR inh inconclusive and PKM2 activator -18.6%.
Screening O=C(NCc1cccnc1)/C(=C/c1ccc(-c2ccc(Cl)cc2)o1)S(=O)(=O)c1ccccc1 returned Mito fusion act -9.9%, GCN5L2 inh -24.0%, PLK1 PBD block inconclusive, GLS inhibitor -4.3%, VDR inh 22.4µM* and PKM2 activator 15.8%.

High-throughput results (PubChem BioAssay)
